Measured values: PubChem BioAssay (NCATS)
Results filed as inconclusive are left out. Active and inactive are the calls of the source. The call rests on the fitted dose curve; in most records, active means well fitted inhibition curve with a large enough effect; inconclusive means small, poorly fitted or top-dose-only effect; inactive means flat fitted curve, though single readings scatter.

Experiments:
Experiment in all cases: qHTS profiling for inhibitors of Plasmodium falciparum proliferation (AID 504749); further: nearly all actives have a fitted effect of over 60% in size
Conditions in all cases: P. falciparum in erythrocytes, SYBR Green DNA, 72 h; series mostly up to 28.7 µM
CP315 = tested on: CP315
Outline: (§1)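 SYBR Green fluorescence (ex 485 nm, em 535 nm) reports parasite DNA after 72 h compound exposure of infected red cells at 0.3% parasitemia, 2.5% hematocrit; signal normalized to 0.29 uM artemisinin and vehicle wells.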

CP325 = tested on: CP325
Outline: as §1

CP329 = tested on: CP329
Outline: as §1

CP335 = tested on: CP335
Outline: as §1

DFO2036 = tested on: DFO2036
Outline: as §1

DIV14 = tested on: DIV14
Outline: as §1

DIV17 = tested on: DIV17
Outline: as §1

DIV30 = tested on: DIV30
Outline: as §1

Dd2 = tested on: Dd2
Outline: as §1

ECU = tested on: ECU
Outline: as §1

Measured: Potency
Potency means the concentration at half of the fitted maximal effect.

CC(C)(CO)[C@@H](O)C(=O)NCCC(=O)NCCSSCCNC(=O)CCNC(=O)[C@H](O)C(C)(C)CO
inactive: all assays above

C[C@H](CCC(=O)O)[C@H]1CC[C@H]2[C@@H]3CC[C@@H]4C[C@H](O)CC[C@]4(C)[C@H]3C[C@H](O)[C@]12C
inactive: all assays above

O=C(O)/C=C/c1ccccc1
inactive: all assays above

CC(=O)NCCCS(=O)(=O)O
inactive: all assays above

CCCCCCCCCC(=O)NO
inactive: all assays above

CN(Cc1ccccc1)Cc1ccccc1
inactive: all assays above

CN=C1C=CC(=C(c2ccc(N(C)C)cc2)c2ccc(N(C)C)cc2)C=C1
active: CP315 1070 nM | CP325 953 nM | CP329 757 nM | CP335 301 nM | DFO2036 398 nM | DIV14 1510 nM | DIV17 1510 nM | DIV30 1690 nM | Dd2 282 nM | ECU 891 nM

CC(=O)Oc1cccc(C(=O)O)c1OC(C)=O
inactive: all assays above

Cc1ncc(COP(=O)(O)O)c(CN)c1O
inactive: all assays above

S=C1SCN(Cc2ccccc2)CN1Cc1ccccc1
inactive: all assays above

O=C(O)c1ccc(NC(=O)[C@H](Cc2ccc(O)cc2)NC(=O)c2ccccc2)cc1
inactive: all assays above

ClC(Cl)Cl
inactive: all assays above

F[Si-2](F)(F)(F)(F)F
inactive: all assays above

NC(=S)NS(=O)(=O)c1ccc(N)cc1
inactive: all assays above

CCN(CC)C(=O)c1cccnc1
inactive: all assays above

OC[C@H]1O[C@@H]2O[C@H]3[C@H](O)[C@@H](O)[C@@H](O[C@H]4[C@H](O)[C@@H](O)[C@@H](O[C@H]5[C@H](O)[C@@H](O)[C@@H](O[C@H]6[C@H](O)[C@@H](O)[C@@H](O[C@H]7[C@H](O)[C@@H](O)[C@@H](O[C@H]1[C@H](O)[C@H]2O)O[C@@H]7CO)O[C@@H]6CO)O[C@@H]5CO)O[C@@H]4CO)O[C@@H]3CO
inactive: all assays above

NCC[C@H](O)C(=O)N[C@@H]1C[C@H](N)[C@@H](O[C@H]2O[C@H](CN)CC[C@H]2N)[C@H](O)[C@H]1O[C@H]1O[C@H](CO)[C@@H](O)[C@H](N)[C@H]1O
inactive: all assays above

CC(C)(C)CC(C)(C)c1cc(Cc2cc(C(C)(C)CC(C)(C)C)cc(-n3nc4ccccc4n3)c2O)c(O)c(-n2nc3ccccc3n2)c1
inactive: all assays above

CC(=O)[C@H]1CC[C@H]2[C@@H]3C=CC4=CC(=O)CC[C@@]4(C)[C@H]3CC[C@]12C
inactive: all assays above

Cc1ncc(C[n+]2csc(CCOP(=O)(O)O)c2C)c(N)n1
inactive: all assays above

COc1ccc(-c2noc(CC(=O)O)c2-c2ccc(OC)cc2)cc1
inactive: all assays above

OC/C=C/c1ccccc1
inactive: all assays above

C[C@H](N)C(=O)N[C@@H](C)P(=O)(O)O
inactive: all assays above

C[Si](C)(C)O[Si](C)(C)C
inactive: all assays above

CCCCCCCCCCCC(=O)OCC(O)CO (centres undefined)
inactive: all assays above

CO[C@H]1C[C@@H]2CC[C@@H](C)[C@@](O)(O2)C(=O)C(=O)N2CCCC[C@H]2C(=O)O[C@H]([C@H](C)C[C@@H]2CC[C@@H](OC(=O)C(C)(CO)CO)[C@H](OC)C2)CC(=O)[C@H](C)/C=C(\C)[C@@H](O)[C@@H](OC)C(=O)[C@H](C)C[C@H](C)/C=C/C=C/C=C/1C
inactive: all assays above

COc1ccc(C(=O)c2ccc(C)cc2)c(O)c1
inactive: all assays above

O=P(O)(O)CP(=O)(O)O
inactive: all assays above

CC12CCC(C[N+](C)(CCC[N+](C)(C)C)C1)C2(C)C (centres undefined)
inactive: all assays above

CC1=C(/C=C/C(C)=C/C=C/C(C)=C/C(=O)Oc2c(C)c(C)c3c(c2C)CC[C@@](C)(CCC[C@H](C)CCC[C@H](C)CCCC(C)C)O3)C(C)(C)CCC1
inactive: all assays above

Oc1cc(O)cc(O)c1
inactive: all assays above

O=C(O)COc1ccccc1/C=N/NC(=O)c1ccncc1
inactive: all assays above

Nc1nccs1
inactive: all assays above

OCC1(CO)COC(C(Cl)(Cl)Cl)OC1
inactive: all assays above

S=C=Nc1ccc(N=C=S)cc1
inactive: all assays above

CC1=CC(=C(c2ccc(N)cc2)c2ccc(N)cc2)C=CC1=N
active: CP315 4780 nM | CP325 6010 nM | CP329 4780 nM | CP335 2130 nM | DFO2036 2820 nM | DIV14 1070 nM | DIV17 1350 nM | DIV30 5360 nM | Dd2 2820 nM | ECU 2240 nM

Cc1nc(NS(=O)(=O)c2ccc(N)cc2)nc(C)c1Br
inactive: all assays above

CC(=O)Oc1cccc2c1C(=O)c1c(OC(C)=O)cc(C(=O)O)cc1C2=O
inactive: all assays above

CS(=O)(=O)OCC(O)C(O)COS(C)(=O)=O (centres undefined)
inactive: all assays above

CCCCCCCCCCCCCCCCCC[N+](C)(C)CCC[Si](OC)(OC)OC
inactive: all assays above

O=C(NNCS(=O)(=O)O)c1ccncc1
inactive: all assays above

CCOC(C)OCC
inactive: all assays above

C=Cc1ccc(S(=O)(=O)O)cc1
inactive: all assays above

O=C(O)CCC/C=C\C[C@@H]1[C@@H](/C=C/[C@@H](O)COc2cccc(C(F)(F)F)c2)[C@H](O)C[C@@H]1O
inactive: all assays above

O=P(O)(O)O
inactive: all assays above

O=C1NCCN1c1ncc([N+](=O)[O-])s1
inactive: all assays above

O=C(CCCCCCCCCCCCC1CCCC1)Nc1ccc(S(=O)(=O)c2ccc(NC(=O)CCCCCCCCCCCCC3CCCC3)cc2)cc1
inactive: all assays above

O=P(O)(O)OC[C@H]1O[C@](O)(COP(=O)(O)O)[C@@H](O)[C@@H]1O
inactive: all assays above

Cc1cc(=O)c(C(=O)N[C@@H](C(=O)N[C@@H]2C(=O)N3C(C(=O)O)=C(CSc4nnnn4C)CS[C@H]23)c2ccc(O)cc2)c[nH]1
inactive: all assays above

CCCCCCCCCCCCCCCCCCCCCC(=O)Nc1ccn([C@@H]2O[C@H](CO)[C@@H](O)[C@@H]2O)c(=O)n1
inactive: all assays above

CCCCCCCCCCCCCC(=O)OCC(COP(=O)([O-])OCC[N+](C)(C)C)OC(=O)CCCCCCCCCCCCC (centres undefined)
inactive: all assays above

N[C@H](CC(=O)O)C(=O)O
inactive: all assays above

Cc1cc(-c2ccc(N=Nc3ccc4c(S(=O)(=O)O)cc(S(=O)(=O)O)c(N)c4c3O)c(C)c2)ccc1N=Nc1ccc2c(S(=O)(=O)O)cc(S(=O)(=O)O)c(N)c2c1O
inactive: all assays above

O=C(O)Cc1nn(Cc2ccc(Br)cc2F)c(=O)c2ccccc12
inactive: all assays above

CC(CC=O)CCCC(C)(C)O (centres undefined)
inactive: all assays above

CCCCC
inactive: all assays above

CC(C)CCC[C@@H](C)[C@H]1CC[C@H]2[C@@H]3CC=C4C[C@@H](O)CC[C@]4(C)[C@H]3CC[C@]12C
inactive: all assays above

CCCCC(CC)COS(=O)(=O)O (centres undefined)
inactive: all assays above

CCCCC/C=C\C/C=C\C/C=C\CCCCC(=O)O
inactive: all assays above

CCOc1ccc(NC(=S)Nc2ccc(OCC)cc2)cc1
inactive: all assays above

NC(=O)[C@H]1O[C@@H](O)[C@H](O)[C@@H](O)[C@@H]1O
inactive: all assays above

CCOC(=S)SSC(=S)OCC
inactive: all assays above

O=C(O)[C@H]1CN(C/C=C/P(=O)(O)O)CCN1
inactive: all assays above

CCC(Cc1c(I)cc(I)c(O)c1I)C(=O)O (centres undefined)
inactive: all assays above

CC1=CCC2CC1C2(C)C (centres undefined)
inactive: all assays above

CCCc1ccc(C(=O)O)cc1
inactive: all assays above

OB(O)O
inactive: all assays above

OCl
inactive: all assays above

OCCCNc1ccccc1
inactive: all assays above

CCN(CC)CCOc1ccc2nc(N(C)C)sc2c1
inactive: all assays above

CCCCCCOC(=O)c1cccnc1
inactive: all assays above

CC(C)O
inactive: all assays above

O=C1N=C2SCCN2C(=O)C1Cc1ccc(Cl)cc1 (centres undefined)
inactive: all assays above

NC(=O)[C@@H]1CCCN1C(=O)[C@H](Cc1cnc[nH]1)NC(=O)[C@@H]1CCC(=O)N1
inactive: all assays above

CN(CCO)CC(O)Cn1cnc2c1c(=O)n(C)c(=O)n2C (centres undefined) (tested in a mixture with another compound)
inactive: all assays above

CCCCCCCCCCCCOCCCN
inactive: all assays above

CN(C)c1ccc(C(=C2C=CC(=[N+](C)C)C=C2)c2c(O)c(S(=O)(=O)[O-])cc3cc(S(=O)(=O)O)ccc23)cc1
not listed: DIV14 | DIV17
inactive: all other assays above

CC(C)Cc1ccc([C@@H](C)C(=O)NS(C)(=O)=O)cc1
inactive: all assays above

Cc1cc2nc3c(=O)[nH]c(=O)nc-3n(C[C@H](O)[C@H](O)[C@H](O)COP(=O)(O)OP(=O)(O)OC[C@H]3O[C@@H](n4cnc5c(N)ncnc54)[C@H](O)[C@@H]3O)c2cc1C
not listed: DIV30
inactive: all other assays above

CC(CCc1ccc(O)cc1)NCC(O)c1ccc(O)cc1 (centres undefined)
not listed: DIV14
inactive: all other assays above

O=C(OCc1ccccc1)c1ccc(O)cc1
not listed: DIV14
inactive: all other assays above

CC(C)=CCC/C(C)=C/C=C/C(C)=C/C=C/C(C)=C/C=C/C=C(C)/C=C/C=C(C)/C=C/C=C(\C)CCC=C(C)C
not listed: DIV14 | ECU
inactive: all other assays above

O=C1CCC(=O)N1CO
inactive: all assays above

O=[N+]([O-])c1c(Cl)cccc1-c1c[nH]cc1Cl
not listed: DIV14
inactive: all other assays above

O=C(O)CC/C=C\CC[C@@H]1[C@@H](N2CCCCC2)[C@@H](O)C[C@@H]1OCc1ccc(-c2ccccc2)cc1
not listed: DIV17
inactive: all other assays above

FC(F)(F)C(F)(F)C(F)(F)C(F)(F)C(F)(F)F
not listed: DIV14
inactive: all other assays above

C[C@]12CC[C@@H]3c4ccc(OC(=O)c5ccccc5)cc4CC[C@H]3[C@@H]1CC[C@@H]2O
active: CP335 12000 nM
not listed: Dd2
inactive: all other assays above

COC(=O)CC[C@H](N)C(=O)O
inactive: all assays above
